Measurements: PubChem BioAssay
Activity calls are given as the source filed them.

Key:
[1] = target: Albumin (Bos taurus) (UniProt P02769); assay: compounds binding labelled BSA control protein – biochemical, small-molecule microarray, Alexa647 label, 635/667 nm fluorescence, artefact control for SMM control protein annotation, profiling panel (AID 1118); conditions: BSA-A647 binding, fluorescence 635 nm, higher = more signal;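 note: score merges 667 nm emission intensity and signal-to-noise per printed compound spot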
[2] = probe aXIP binding to arrayed compounds – biochemical, NeuroSMM set, 635/667 nm fluorescence, primary screen (AID 1119); conditions: small-molecule microarray, higher = more signal, called active from +8 up or from −8 down;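 note: probe is the protein aXip251-270 applied at 1 µg/mL to compound-printed slides; binding of probe to printed compounds measured as 667 nm fluorescence plus signal to noise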
[3] = probe aNOTCH3 binding on compound microarray – biochemical, small-molecule microarray, 635/667 nm fluorescence, primary screen (AID 1120); conditions: higher = more signal;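 note: probe is a biotin-tagged antibody raised against NOTCH3 rather than NOTCH3 protein; score merges spot fluorescence near 667 nm with spot signal to noise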
[4] = probe aNOTCH2 binding on compound microarray – biochemical, small-molecule microarray, 635/667 nm fluorescence, primary screen (AID 1121); conditions: higher = more signal;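 note: score merges feature fluorescence read at 667 nm with its signal to noise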
[5] = target: Carbonic anhydrase 2 (Homo sapiens) (UniProt P00918); assay: compounds binding carbonic anhydrase 2 – biochemical, small-molecule microarray, Alexa647-labelled CAII, profiling panel (AID 1122); conditions: CAII-A647 binding fluorescence, higher = more signal
[6] = COS7 lysate on small-molecule microarray, probe aHis, 635 nm (AID 1123); conditions: COS7 cell lysate, fluorescence, higher = more signal;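 note: z-score combines 667nm fluorescence intensity with signal-to-noise per printed compound spot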
[7] = probe aLAP1 signal on lysate-treated microarray – cell lysate, small-molecule microarray, COS7 lysate, primary screen (AID 1124); conditions: probe aLAP1, fluorescence, higher = more signal;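 note: lysate comes from COS7 cells expressing LAP1 and is applied at 0.3 µg/mL; score merges spot fluorescence near 667 nm with signal-to-noise over triplicate slides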
[8] = system: Sam68 (KHDRBS1); assay: compounds binding KHDRBS1 protein – biochemical, small-molecule microarray, 635 nm fluorescence, primary screen (AID 1125); conditions: higher = more signal;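 note: score merges 667 nm channel intensity with signal to noise over triplicate slides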
[9] = system: Chordin-like protein 2 (CHRDL2); assay: compounds binding chordin-like 2 – biochemical, small-molecule microarray, 635 nm fluorescence, primary screen (AID 1126); conditions: fluorescence 635 nm, higher = more signal;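 note: printed compound slides probed with Chrdl2 protein at 4 µg/mL for 1 h at 4 C; score merges 667 nm emission intensity with signal to noise over three replicate slides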
[10] = target: Concanavalin-A (Canavalia ensiformis) (UniProt P02866); assay: compounds binding concanavalin A lectin – biochemical, small-molecule microarray, Alexa647 label, 635 nm, artefact control for SMM control protein annotation, primary screen (AID 1127); conditions: ConA-A647 binding fluorescence, higher = more signal;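 note: z combines 667 nm emission intensity with signal-to-noise across three replicate slides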
Chain of Concanavalin-A (Canavalia ensiformis) (P02866 whole entry, looked up): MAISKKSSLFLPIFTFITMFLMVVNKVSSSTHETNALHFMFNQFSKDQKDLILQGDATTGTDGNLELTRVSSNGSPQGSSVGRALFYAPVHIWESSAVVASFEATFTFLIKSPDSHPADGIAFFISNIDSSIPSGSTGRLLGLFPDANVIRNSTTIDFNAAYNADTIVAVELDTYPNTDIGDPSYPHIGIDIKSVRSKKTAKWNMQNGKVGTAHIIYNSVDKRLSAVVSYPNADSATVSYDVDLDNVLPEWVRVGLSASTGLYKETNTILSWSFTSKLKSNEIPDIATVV

Chain of Albumin (Bos taurus) (P02769 whole entry, looked up): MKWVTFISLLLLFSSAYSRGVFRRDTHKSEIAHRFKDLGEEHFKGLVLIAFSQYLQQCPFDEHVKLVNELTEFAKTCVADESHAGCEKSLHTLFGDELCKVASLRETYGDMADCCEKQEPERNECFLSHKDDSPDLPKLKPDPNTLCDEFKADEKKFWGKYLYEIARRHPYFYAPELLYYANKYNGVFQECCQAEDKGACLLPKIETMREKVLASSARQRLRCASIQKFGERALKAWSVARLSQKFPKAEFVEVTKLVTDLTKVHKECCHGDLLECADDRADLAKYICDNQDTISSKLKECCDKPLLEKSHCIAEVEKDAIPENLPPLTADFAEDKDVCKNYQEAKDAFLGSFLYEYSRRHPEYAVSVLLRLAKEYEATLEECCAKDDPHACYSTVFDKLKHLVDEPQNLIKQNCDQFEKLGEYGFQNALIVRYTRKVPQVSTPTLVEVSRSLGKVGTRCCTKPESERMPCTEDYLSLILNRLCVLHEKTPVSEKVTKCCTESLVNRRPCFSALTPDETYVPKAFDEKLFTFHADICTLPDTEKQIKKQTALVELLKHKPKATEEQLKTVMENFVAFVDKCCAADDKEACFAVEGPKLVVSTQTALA

Structure (SMILES)	composite z-score [1]	composite Z-score [2]	composite z-score [3]	composite z-score [4]	composite z-score [5]	composite z-score [6]	composite z-score [7]	composite z-score [8]	composite z-score [9]	composite z-score [10]
O=C1c2ccccc2[C@](Cc2ccccc2I)(C(=O)O)[C@H](c2ccc(CO)cc2)N1C1CCCCC1	0.823	0.222 (inactive)	0.447	-0.0708	0.739	3.57	0.589	1.3	-0.423	1.21
CCN1C(C)=C(C(=O)OC)[C@@H](c2ccccc2)N2C(=O)[C@@]3(C(=O)OC)O[C@@]12[C@@H]1C(=O)N(C)C(=O)[C@@H]13	0.216	0.0523 (inactive)	0.19	-0.141	0.752	0.32	0.164	0.686	1.01	0.418
COC(=O)c1ccc(C#CC(NP(=O)(c2ccccc2)c2ccccc2)c2ccccc2)cc1 (stereo not given)	1	0.444 (inactive)	0.272	0.335	1.1	2.59	-0.0375	1.08	1.49	1.15
COCCOC(=O)N1C(=O)[C@@]2(c3cc(C#CCNC(N)=O)ccc31)[C@H](c1ccc(OCCO)cc1)N1[C@H](c3ccccc3)[C@H](c3ccccc3)OC(=O)[C@H]1[C@@H]2C(=O)N1CCCCCCC1	-0.208	-0.333 (inactive)	0.255	-0.0059	0.174	0.043	0.332	0.82	0.137	0.669
CO[C@@H]1COC(=O)CC=C[C@H](C)COC(=O)[C@H](Cc2ccccc2)NC(=O)CC=C[C@H]1C	-2.04	0.772 (inactive)	-0.162	-0.167	-0.155	-0.596	0.0055	0.294	1.53	-0.651
CC(C)CN1C(=O)[C@@]2(Cc3ccccc31)c1ccccc1C(=O)N(C1CCCCC1)[C@H]2c1ccc(CO)cc1	-0.436	0.439 (inactive)	-0.0647	-0.0433	0.781	0.878	1.23	-0.18	-1.43	-1.42
[N-]=[N+]=NCc1ccccc1C[C@@]1(C(=O)O)N=C(c2ccc(OCCCO)cc2)O[C@@H]1c1ccccc1N=[N+]=[N-]	0.855	0.198 (inactive)	0.328	-0.0424	0.726	2.05	0.497	1.3	-0.256	0.421
C=CCC1=C[C@H]2[C@H]([C@@H]3C=C[C@]2(CC=C)C(=O)[C@]32CO2)[C@@]2(CO2)C1=O	-0.44	0.528 (inactive)	0.519	0.082	-0.262	0.104	-0.0222	-0.56	1.54	-1
CO[C@H]1COC(=O)[C@@H](Cc2ccccc2)NC(=O)[C@@H](C)COC(=O)CC=C[C@@H]1C	-1.03	-0.179 (inactive)	-0.095	-0.14	-0.498	-0.875	-0.422	-0.0602	1.24	-0.773
COC(=O)C1=CC(c2ccc(CO)cc2)=CC(C2CC2)N(Cc2sc3ccccc3c2Cl)C=C1C(=O)OC (stereo not given)	0.971	0.152 (inactive)	0.3	0.101	0.866	2.78	0.58	1.31	0.185	1.16
CC(=O)NCCCC[C@@H]1NC(=O)[C@H]2C[C@@H](C(=O)NCCCCCCN(C)C)[C@@H](c3cccc(OCCO)c3)N2C1=O	-1.13	3.25 (inactive)	0.259	0.075	0.694	1.73	1.09	1.32	1.43	1.16
COC(=O)[C@@]1(Cc2ccccc2N=[N+]=[N-])N=C(c2ccc(OCCCO)cc2)O[C@H]1c1ccccc1CN=[N+]=[N-]	-0.487	0.289 (inactive)	-0.0699	0.0341	0.571	2.1	-0.113	1.22	0.0008	0.456
CC(C)=C1C(=O)C(c2ccccc2)=C2CN3C(=O)N(CCc4ccccc4)C(=O)[C@]3(Cc3ccccc3)[C@H]21	0.0673	0.548 (inactive)	-0.0209	0.224	0.204	0.572	-0.14	-1.59	-2.04	-1.18
C=C[C@H](OC)[C@@H](OC(=O)Nc1ccc(SC)cc1)c1ccc(OC)c(O)c1	-1.37	0.157 (inactive)	-0.403	-0.183	0.1	0.677	-0.245	0.347	-0.998	-0.473
COc1ccc(-c2cc3c(c(-c4ccccc4)n2)[Si](C(C)C)(C(C)C)O[C@H]3c2ccccc2)cn1	0.843	0.0861 (inactive)	0.201	-0.0349	-0.0177	0.263	-0.0375	0.723	0.288	0.165
C=CCNC(=O)[C@H]1[C@@H]2C(=O)O[C@@H](c3ccccc3)[C@@H](c3ccccc3)N2[C@@H](c2ccc(O)cc2)[C@]12C(=O)Nc1ccc(C#CCNC(N)=O)cc12	-0.273	0.593 (inactive)	-0.174	0.12	0.78	0.789	0.0128	0.213	-1.02	-0.649

Structure (SMILES)	composite z-score [1]	composite Z-score [2]	composite z-score [3]	composite z-score [4]	composite z-score [5]	composite z-score [6]	composite z-score [7]	composite z-score [8]	composite z-score [9]	composite z-score [10]
COc1ccc(-c2ccccc2[C@@H]2N[C@H](C(=O)O)CC[C@H]2C)cc1	-0.497	0.3 (inactive)	-0.0647	-0.131	0.0441	0.711	-0.423	0.297	0.456	0.301
CC(C)[Si]1(C(C)C)O[C@@H](c2ccccc2)c2cc(C3CC3)nc(-c3ccc(Oc4ccccc4)cc3)c21	-1.01	-0.233 (inactive)	-0.157	-0.125	-0.289	-0.346	-0.0034	-0.906	-0.408	-1.27
CCCN1C(=O)[C@@]2(CCS(=O)(=O)c3ccccc3)N=C(c3ccc(OCCCO)cc3)O[C@H]2c2ccccc21	-0.676	-0.113 (inactive)	0.0833	-0.0956	0.294	2.41	0.163	1.3	0.637	0.892
COc1ccc([Si](C)(C)[C@H]2[C@H](CCO)O[C@@]3(C(=O)N(Cc4ccccc4)c4ccc(N5C(=O)c6cccc7cccc5c67)cc43)[C@@H]2C)cc1	0.151	-0.229 (inactive)	-0.18	-0.155	0.286	0.0609	1.06	0.143	-0.966	0.386
Cc1cc(C)c(C(O)C2C=CC3C(=O)N(C)C(=O)C3N2N2CCCCC2)c(C)c1 (stereo not given)	0.477	1.16 (inactive)	0.364	0.192	0.74	1.81	0.83	1.29	0.245	1.15
O=C1O[C@H](c2ccccc2)[C@H](c2ccccc2)N2[C@H]1[C@@H](C(=O)NC[C@H](O)c1ccccc1)[C@]1(C(=O)Nc3ccc(C#CC4=CCCCC4)cc31)[C@H]2c1ccc(OCCO)cc1	0.534	0.318 (inactive)	0.141	-0.0741	0.522	0.864	0.402	1.31	0.424	1.11
C=C(COC)C(=O)CC[C@H](OC(=O)c1ccccc1-c1ccccc1C(=O)O)c1cccc(OCCO)c1	-0.611	0.61 (inactive)	0.123	-0.118	0.418	4.78	0.893	0.735	1.43	0.893
O=C1C2C=CC(C(O)C(c3ccccc3)c3ccccc3)N(Nc3ccc([N+](=O)[O-])cc3)C2C(=O)N1c1ccccc1 (stereo not given)	0.751	-0.214 (inactive)	0.272	-0.115	0.733	3.13	0.953	1.33	0.0427	1.17
CCOC(=O)C[C@H]1[C@H](OC(=O)Cc2ccc3c(c2)OCO3)[C@@H](NC(=O)c2ccc3ccccc3c2)c2cc(OCCCO)ccc2N1C(=O)Cc1ccc(OC)cc1	0.897	0.563 (inactive)	0.0284	-0.0846	0.0553	1.54	-0.333	0.952	0.472	0.684
C=CC[C@@]1(C(=O)NCC(O)CO)N=C(c2ccc(OCCCO)cc2)O[C@@H]1c1ccccc1CN=[N+]=[N-] (stereo not given in full)	0.988	0.536 (inactive)	-0.105	-0.0759	0.809	2.98	0.411	1.04	-0.834	-0.304
CN1CCC(CCCO)=CC1C1CC1 (stereo not given)	-0.958	3.24 (inactive)	-0.0918	-0.181	0.299	0.238	-0.569	0.0585	0.39	0.066
COc1ccc([Si](C)(C)[C@@H]2[C@@H](CCO)O[C@]3(C(=O)N(Cc4ccc(NC(=O)[C@H](C)O)cc4)c4ccccc43)[C@H]2C)cc1	0.762	0.423 (inactive)	-0.0288	-0.127	0.348	1.42	-0.0561	1.32	-0.0817	1.08
Cc1ccc(S(=O)(=O)N[C@H]2COC(=O)CC=C[C@H](C)COC(=O)N[C@@H](C)C(=O)CC=C[C@@H]2C)cc1	-0.0363	-1.01 (inactive)	-0.178	-0.145	-0.461	-0.43	-0.314	0.269	1.52	0.152
CN1C(=O)C2C=CC(C(O)C3CC=CCC3)N(Nc3ccccc3)C2C1=O (stereo not given)	0.598	-0.442 (inactive)	0.351	0.0697	0.715	2.75	-0.147	1.3	0.912	0.955
COc1ccc([Si](C)(C)[C@H]2[C@H](CC(=O)N(CCO)Cc3ccccc3)O[C@@]3(C(=O)N(C)c4ccccc43)[C@@H]2C)cc1	0.748	-0.0798 (inactive)	0.0833	-0.155	0.384	0.136	0.177	1.05	1.21	0.664
CC(C)C[C@@H]1NC(=O)[C@H]2C[C@@H](C(=O)NCCCCCC[N+](C)(C)C)[C@@H](c3ccc(O)cc3)N2C1=O	0.34	0.448 (inactive)	-0.126	-0.164	0.717	0.439	0.102	-0.907	0.362	0.452
